# In the supplement of paper PMC8728848:
# Shown is part of a subset that was picked to be rich in the strongest signals.
# How the values were obtained:
# Assay in all cases: glycan array binding signal (z-score within array); higher = stronger binding
# Conditions in all cases: glycan notation: IUPAC condensed, linker removed
# [1] = target: Fuc(a1-2)Gal(b1-3)GalNAc(a1-3)[Fuc(a1-2)]Gal(b1-4)Glc
# Summary of the method: (§1)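 Negative Z-scores can be read as non-binding. The Z-score is calculated within each array and then averaged across arrays of one protein sequence at different concentrations or buffers and across linkers. Arrays, 3228 in all, were curated from the Consortium for Functional Glycomics database and kept only where the protein sequence was available.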
# Fuc(a1-2)Gal(b1-3)GlcNAc = target: Fuc(a1-2)Gal(b1-3)GlcNAc
# Summary of the method: as §1
# [2] = target: Fuc(a1-2)Gal(b1-3)GlcNAc(b1-3)GalNAc
# Summary of the method: as §1
# [3] = target: Fuc(a1-2)Gal(b1-4)GlcNAc(b1-3)Gal(b1-4)GlcNAc
# Summary of the method: as §1
# [4] = target: Fuc(a1-2)Gal(b1-4)[Fuc(a1-3)]GlcNAc(b1-2)[Fuc(a1-2)Gal(b1-4)[Fuc(a1-3)]GlcNAc(b1-4)]Man(a1-3)[Fuc(a1-2)Gal(b1-4)[Fuc(a1-3)]GlcNAc(b1-2)Man(a1-6)]Man(b1-4)GlcNAc(b1-4)GlcNAc
# Summary of the method: as §1
# [5] = target: Fuc(a1-2)[Gal(a1-3)]Gal(b1-4)GlcNAc(b1-2)Man(a1-3)[Fuc(a1-2)[Gal(a1-3)]Gal(b1-4)GlcNAc(b1-2)Man(a1-6)]Man(b1-4)GlcNAc(b1-4)GlcNAc
# Summary of the method: as §1
# [6] = target: Fuc(a1-2)[GalNAc(a1-3)]Gal(b1-4)[Fuc(a1-3)]GlcNAc(b1-3)GalNAc
# Summary of the method: as §1
# [7] = target: Fuc(a1-3)[Gal3S(b1-4)]GlcNAc
# Summary of the method: as §1
# [8] = target: Gal(a1-3)Gal(b1-3)GlcNAc(b1-2)Man
# Summary of the method: as §1
# Gal(a1-3)Gal(b1-4)GlcNAc = target: Gal(a1-3)Gal(b1-4)GlcNAc
# Summary of the method: as §1
# [9] = target: Gal(a1-3)Gal(b1-4)GlcNAc(b1-2)Man(a1-3)[Gal(a1-3)Gal(b1-4)GlcNAc(b1-2)Man(a1-6)]Man(b1-4)GlcNAc(b1-4)GlcNAc
# Summary of the method: as §1
# Gal(b1-3)GlcNAc = target: Gal(b1-3)GlcNAc
# Summary of the method: as §1
# [10] = target: Gal(b1-3)GlcNAc(b1-3)Gal(b1-3)GlcNAc
# Summary of the method: as §1
# [11] = target: Gal(b1-3)GlcNAc(b1-3)Gal(b1-4)GlcNAc(b1-2)Man(a1-3)[Gal(b1-3)GlcNAc(b1-3)Gal(b1-4)GlcNAc(b1-2)Man(a1-6)]Man(b1-4)GlcNAc(b1-4)GlcNAc
# Summary of the method: as §1
# [12] = target: Gal(b1-3)GlcNAc(b1-3)Gal(b1-4)GlcNAc(b1-2)[Gal(b1-3)GlcNAc(b1-3)Gal(b1-4)GlcNAc(b1-6)]Man(a1-6)[Gal(b1-3)GlcNAc(b1-3)Gal(b1-4)GlcNAc(b1-2)Man(a1-3)]Man(b1-4)GlcNAc(b1-4)[Fuc(a1-6)]GlcNAc
# Summary of the method: as §1
# [13] = target: Gal(b1-3)GlcNAc(b1-3)Gal(b1-4)GlcNAc(b1-3)Gal(b1-4)GlcNAc(b1-2)[Gal(b1-3)GlcNAc(b1-3)Gal(b1-4)GlcNAc(b1-3)Gal(b1-4)GlcNAc(b1-6)]Man(a1-6)[Gal(b1-3)GlcNAc(b1-3)Gal(b1-4)GlcNAc(b1-3)Gal(b1-4)GlcNAc(b1-2)Man(a1-3)]Man(b1-4)GlcNAc(b1-4)[Fuc(a1-6)]GlcNAc
# Summary of the method: as §1
# [14] = target: Gal(b1-3)[Fuc(a1-4)]GlcNAc(b1-2)Man(a1-3)[Gal(b1-3)[Fuc(a1-4)]GlcNAc(b1-2)Man(a1-6)]Man(b1-4)GlcNAc(b1-4)[Fuc(a1-6)]GlcNAc
# Summary of the method: as §1
# Gal(b1-4)Glc = target: Gal(b1-4)Glc
# Summary of the method: as §1
# [15] = target: Gal(b1-4)GlcNAc(b1-2)Man(a1-3)[Gal(b1-4)GlcNAc(b1-2)Man(a1-6)]Man(b1-4)GlcNAc(b1-4)GlcNAc
# Summary of the method: as §1
# [16] = target: Gal(b1-4)GlcNAc(b1-3)Gal(b1-3)GalNAc
# Summary of the method: as §1
# [17] = target: Gal(b1-4)GlcNAc(b1-3)Gal(b1-4)GlcNAc(b1-2)[Gal(b1-4)GlcNAc(b1-3)Gal(b1-4)GlcNAc(b1-6)]Man(a1-6)[Gal(b1-4)GlcNAc(b1-3)Gal(b1-4)GlcNAc(b1-2)Man(a1-3)]Man(b1-4)GlcNAc(b1-4)[Fuc(a1-6)]GlcNAc
# Summary of the method: as §1
# Gal3S(b1-3)GalNAc = target: Gal3S(b1-3)GalNAc
# Summary of the method: as §1
# [18] = target: GalNAc(a1-3)GalNAc(b1-3)Gal(a1-4)Gal(b1-4)GlcNAc
# Summary of the method: as §1
# Glc(b1-6)Glc = target: Glc(b1-6)Glc
# Summary of the method: as §1
# [19] = target: GlcNAc(b1-2)[GlcNAc(b1-4)]Man(a1-3)[GlcNAc(b1-4)][GlcNAc(b1-2)Man(a1-6)]Man(b1-4)GlcNAc(b1-4)GlcNAc
# Summary of the method: as §1
# [20] = target: GlcNAc(b1-2)[GlcNAc(b1-4)]Man(a1-3)[GlcNAc(b1-4)][GlcNAc(b1-2)[GlcNAc(b1-6)]Man(a1-6)]Man(b1-4)GlcNAc(b1-4)[Fuc(a1-6)]GlcNAc
# Summary of the method: as §1
# [21] = target: GlcNAc(b1-3)Gal(b1-4)GlcNAc(b1-2)[GlcNAc(b1-3)Gal(b1-4)GlcNAc(b1-6)]Man(a1-6)[GlcNAc(b1-3)Gal(b1-4)GlcNAc(b1-2)Man(a1-3)]Man(b1-4)GlcNAc(b1-4)GlcNAc
# Summary of the method: as §1
# [22] = target: GlcNAc(b1-3)Gal(b1-4)GlcNAc(b1-3)GalNAc
# Summary of the method: as §1
# [23] = target: GlcNAc(b1-4)Gal(b1-4)GlcNAc
# Summary of the method: as §1
# [24] = target: GlcNAc(b1-4)GlcNAc(b1-4)GlcNAc(b1-4)GlcNAc(b1-4)GlcNAc
# Summary of the method: as §1
# [25] = target: GlcNAc(b1-4)GlcNAc(b1-4)GlcNAc(b1-4)GlcNAc(b1-4)GlcNAc(b1-4)GlcNAc
# Summary of the method: as §1
# Kdn(a2-3)Gal(b1-3)GalNAc = target: Kdn(a2-3)Gal(b1-3)GalNAc
# Summary of the method: as §1
# [26] = target: Man(a1-2)Man(a1-3)[Man(a1-2)Man(a1-6)]Man(a1-6)[Man(a1-2)Man(a1-2)Man(a1-3)]Man(b1-4)GlcNAc(b1-4)GlcNAc
# Summary of the method: as §1
# MurNAc(b1-4)GlcNAc = target: MurNAc(b1-4)GlcNAc
# Summary of the method: as §1
# Neu5Ac(a2-3)Gal(b1-4)Glc = target: Neu5Ac(a2-3)Gal(b1-4)Glc
# Summary of the method: as §1
# [27] = target: Neu5Ac(a2-3)Gal(b1-4)GlcNAc(b1-2)Man
# Summary of the method: as §1
# [28] = target: Neu5Ac(a2-3)Gal(b1-4)GlcNAc(b1-2)Man(a1-3)[Neu5Ac(a2-3)Gal(b1-4)GlcNAc(b1-2)Man(a1-6)]Man(b1-4)GlcNAc(b1-4)[Fuc(a1-6)]GlcNAc
# Summary of the method: as §1
# [29] = target: Neu5Ac(a2-3)Gal(b1-4)GlcNAc(b1-3)Gal
# Summary of the method: as §1
# [30] = target: Neu5Ac(a2-3)Gal(b1-4)GlcNAc(b1-3)Gal(b1-4)GlcNAc(b1-3)Gal(b1-4)GlcNAc(b1-2)Man(a1-3)[Neu5Ac(a2-3)Gal(b1-4)GlcNAc(b1-3)Gal(b1-4)GlcNAc(b1-3)Gal(b1-4)GlcNAc(b1-2)Man(a1-6)]GalNAc
# Summary of the method: as §1
# [31] = target: Neu5Ac(a2-3)Gal(b1-4)GlcNAc(b1-3)Gal(b1-4)[Fuc(a1-3)]GlcNAc
# Summary of the method: as §1
# [32] = target: Neu5Ac(a2-3)Gal(b1-4)[Fuc(a1-3)]GlcNAc(b1-3)Gal(b1-4)GlcNAc
# Summary of the method: as §1
# Neu5Ac(a2-3)GalNAc = target: Neu5Ac(a2-3)GalNAc
# Summary of the method: as §1
# [33] = target: Neu5Ac(a2-6)Gal(b1-4)GlcNAc(b1-2)Man(a1-3)[GlcNAc(b1-4)][Neu5Ac(a2-6)Gal(b1-4)GlcNAc(b1-2)Man(a1-6)]Man(b1-4)GlcNAc(b1-4)GlcNAc
# Summary of the method: as §1
# [34] = target: Neu5Ac(a2-6)Gal(b1-4)GlcNAc(b1-2)Man(a1-3)[Man(a1-6)]Man(b1-4)GlcNAc(b1-4)GlcNAc
# Summary of the method: as §1
# [35] = target: Neu5Ac(a2-6)GlcNAc(b1-4)GlcNAc
# Summary of the method: as §1
# [36] = target: Neu5Ac(a2-8)Neu5Ac(a2-3)[Gal(b1-3)GalNAc(b1-4)]Gal(b1-4)Glc
# Summary of the method: as §1
# [37] = target: Neu5Ac(a2-8)Neu5Ac(a2-8)Neu5Ac(a2-8)Neu5Ac(a2-3)[GalNAc(b1-4)]Gal(b1-4)Glc
# Summary of the method: as §1
# [38] = target: Neu5Ac(b2-6)Gal(b1-4)GlcNAc
# Summary of the method: as §1
# [39] = target: Neu5Gc(a2-6)Gal(b1-4)GlcNAc
# Summary of the method: as §1
# [40] = target: Neu5Gc(a2-8)Neu5Gc(a2-3)Gal(b1-4)GlcNAc
# Summary of the method: as §1
# [41] = target: Neu5Gc(a2-8)Neu5Gc(a2-3)Gal(b1-4)GlcNAc(b1-3)Gal(b1-4)GlcNAc
# Summary of the method: as §1
binder,measurement,setting,value
Vd2LysM (Verticillium dahliae) (protein) YRRTCSHTGKGEGWYIIRRGDNFNAVAADFCTSTNVLTEWNHISTITDNMVNTKIKVPCRWNAGKQRDCLKDQKSSNGWYHIVSGDELKDIAYDFCTTSGSLAGMNGISNPDYIKANTDIVVPCSWN,glycan array binding signal (z-score),[1],2.91
same,glycan array binding signal (z-score),Fuc(a1-2)Gal(b1-3)GlcNAc,0.299
same,glycan array binding signal (z-score),[2],-0.965
same,glycan array binding signal (z-score),[3],0.247
same,glycan array binding signal (z-score),[4],0.533
same,glycan array binding signal (z-score),[5],-0.126
same,glycan array binding signal (z-score),[6],-0.592
same,glycan array binding signal (z-score),[7],0.699
same,glycan array binding signal (z-score),[8],0.43
same,glycan array binding signal (z-score),Gal(a1-3)Gal(b1-4)GlcNAc,-0.365
same,glycan array binding signal (z-score),[9],-1.06
same,glycan array binding signal (z-score),Gal(b1-3)GlcNAc,-0.257
same,glycan array binding signal (z-score),[10],0.452
same,glycan array binding signal (z-score),[11],0.151
same,glycan array binding signal (z-score),[12],6.69
same,glycan array binding signal (z-score),[13],2.23
same,glycan array binding signal (z-score),[14],-0.543
same,glycan array binding signal (z-score),Gal(b1-4)Glc,0.73
same,glycan array binding signal (z-score),[15],-0.349
same,glycan array binding signal (z-score),[16],0.984
same,glycan array binding signal (z-score),[17],2.2
same,glycan array binding signal (z-score),Gal3S(b1-3)GalNAc,-0.656
same,glycan array binding signal (z-score),[18],-0.212
same,glycan array binding signal (z-score),Glc(b1-6)Glc,-1.15
same,glycan array binding signal (z-score),[19],2.82
same,glycan array binding signal (z-score),[20],3.56
same,glycan array binding signal (z-score),[21],0.741
same,glycan array binding signal (z-score),[22],-1.11
same,glycan array binding signal (z-score),[23],-1.44
same,glycan array binding signal (z-score),[24],8.56
same,glycan array binding signal (z-score),[25],4.42
same,glycan array binding signal (z-score),Kdn(a2-3)Gal(b1-3)GalNAc,1.25
same,glycan array binding signal (z-score),[26],2.21
same,glycan array binding signal (z-score),MurNAc(b1-4)GlcNAc,-0.26
same,glycan array binding signal (z-score),Neu5Ac(a2-3)Gal(b1-4)Glc,0.49
same,glycan array binding signal (z-score),[27],-0.481
same,glycan array binding signal (z-score),[28],1.14
same,glycan array binding signal (z-score),[29],-0.599
same,glycan array binding signal (z-score),[30],2.35
same,glycan array binding signal (z-score),[31],-0.732
same,glycan array binding signal (z-score),[32],-0.125
same,glycan array binding signal (z-score),Neu5Ac(a2-3)GalNAc,0.096
same,glycan array binding signal (z-score),[33],-0.761
same,glycan array binding signal (z-score),[34],-0.322
same,glycan array binding signal (z-score),[35],0.619
same,glycan array binding signal (z-score),[36],0.198
same,glycan array binding signal (z-score),[37],1.71
same,glycan array binding signal (z-score),[38],0.512
same,glycan array binding signal (z-score),[39],0.437
same,glycan array binding signal (z-score),[40],2.17
same,glycan array binding signal (z-score),[41],0.317
